Structures are written as SMILES. Inconclusive results are not listed. Active and inactive are the calls of the source. Rule for the calls: active = hit-call score of the fitted dose curve at least 0.9, where 1 is the maximum; inconclusive = response in the unintended direction; inactive = score below 0.9.

Read-out in the test: alkyl and aryl transferase (GSTA2), GSTA2 (gene 2939)
Put plainly: CLD_GSTA2_6hr: CellzDirect (CLD) Gene Expression Assay for alkyl and aryl transferase (GSTA2) at 6 hours (AID 2283666). The procedure: CLD_6hr is a cell-based, multiplexed-readout assay that uses hepatocyte, a human liver primary cell, with measurements taken at 6 hours after chemical dosing in a 96-well plate.CLD_GSTA2_6hr is one of 16 assay component(s) measured or calculated from the CLD_6hr assay. It is designed to make measurements of mRNA induction, a form of inducible reporter, as detected with chemiluminescence signals by Quantitative Nuclease Protection Assay (qNPA) technology.Data from the assay component CLD_GSTA2_6hr was analyzed at the endpoint, CLD_GSTA2_6hr, in the positive analysis fitting direction relative to DMSO as the negative control and baseline of activity. Using a type of inducible reporter, gain-of-signal activity can be used to understand changes in the reporter gene as they relate to the gene GSTA2. Furthermore, this assay endpoint can be referred to as a primary readout. To generalize the intended target to other relatable targets, this assay endpoint is annotated to the transferase intended target family, where subfamily is alkyl and aryl transferase.
Human hepatocyte cultures were treated daily for two consecutive days with fresh dosing solutions containing appropriate concentrations of the 320 ToxCast chemicals (chemical identities were blinded to CellzDirect and other ToxCast collaborators), vehicle control (0.2% DMSO), and positive control inducers as summarized in Table 1. Due to the large number of treatment groups and chemicals examined, the ToxCast chemicals were divided into two groups (spanning two independent cultures of hepatocytes from separate donor preparations (Hu778: ToxCast plates 1 and 2; Hu776: ToxCast plates 3 and 4). Each preparation of human hepatocyte cultures was treated with respective vehicle control, medium only control, set of six positive controls/reference chemicals for the five hepatic receptor pathways, and a subset of eight of the ToxCast chemicals (indoxacarb, pyrithiobac-sodium, norflurazon, cyhalofop-butyl, methomyl, thiram, acetochlor, and propiconazole). These replicate data, coupled with internal replicates designed within the blinded ToxCast chemical library, provided additional data to evaluate interindividual differences between hepatocyte preparations and their potential impact on chemical profiles.Cell morphology and integrity were evaluated using phase-contrast microscopy as an indicator of hepatocyte cell health (Tyson & Green, 1987). Cultures for each treatment group (i.e., media, vehicle [0.2% DMSO], positive control inducers [multiple concentrations], and the ToxCast chemicals [multiple concentrations]) were observed and cell morphology was assessed relative to vehicle control cultures at each harvest time point (0, 6, 24, or 48 h). […] Images were evaluated at the conclusion of the study to assess changes in cell integrity and account for the effects of chemical exposure on uncharacteristic changes in concentration-dependent gene expression profiles. The results from these determinations of apparent cytotoxicity were annotated (yes/no) alongside the corresponding qNPA data for reference.At the conclusion of each treatment period, hepatocyte cultures (96-well) were washed with 1 volume of HBSS, lysed by addition of 25 ul ArrayPlate lysis buffer (HTG, Tucson, AZ), and 70 ul/well of Denaturation Oil, denatured by incubation at 95C for 10 min, and frozen at approximately -70C until analysis by nuclease protection assay (qNPA) (Roberts et al., 2007). For qNPA analysis, cell lysates were thawed at 50C for approximately 30 min, qNPA probes were added, and samples were incubated at 95C for 10 min to begin the detection process by denaturing the target RNA, dissociating the duplexes and secondary structure hybridization. At the conclusion of the hybridization period, S1 nuclease reagent was added to each sample to digest all nonprotected nucleotides at 50C for 60-90 min. […]
As to `Nc1c(Cl)c(Cl)nc(C(=O)O)c1Cl`, the result was inactive.
Regarding `CC(C)C1(C)N=C(c2ncccc2C(=O)O)NC1=O` (stereo not given), the call was inactive.
`COC(=O)NS(=O)(=O)c1ccc(N)cc1`: the call was inactive.
Consider `CS(=O)(=O)c1ccc(C(=O)C2C(=O)CCCC2=O)c([N+](=O)[O-])c1`, for which the call was inactive.
With `CC1(C)CON(Cc2ccccc2Cl)C1=O`, the call was inactive.
Consider `Cc1nc(N(C)C)nc(OC(=O)N(C)C)c1C`, for which the result was inactive.
To `Clc1cccc(C(Cl)(Cl)Cl)n1` belongs “inactive”; to `CC(C)N1C(=O)N(c2ccccc2)CSC1=NC(C)(C)C`, “inactive”; to `Cc1ccc(N=CN(C)C=Nc2ccc(C)cc2C)c(C)c1`, “inactive”.
`CC1(C)C(C=C(Cl)Cl)C1C(=O)OC(C#N)c1cccc(Oc2ccccc2)c1` (stereo not given): the outcome was inactive.
The result for `COCC(=O)N(c1c(C)cccc1C)C(C)C(=O)OC` (stereo not given) reads “inactive”; that for `CCOc1nc(C(Cl)(Cl)Cl)ns1`, “inactive”.
For the compound `CCCN(CC)CC1COC2(CCC(C(C)(C)C)CC2)O1` (stereo not given), the compound was classed as inactive.
To `COP(=S)(OC)Oc1ccc([N+](=O)[O-])c(C)c1` belongs “inactive”.
The result for `O=P(O)(O)CCCl` reads “inactive”; that for `CSC(=O)c1c(C(F)F)nc(C(F)(F)F)c(C(=O)SC)c1CC(C)C`, “inactive”; that for `COc1cc(Cl)c(OC)cc1Cl`, “inactive”.
For `CCOc1cc(C(C)(C)C)ccc1C1COC(c2c(F)cccc2F)=N1` (stereo not given), the compound was called inactive.
Consider `CCNC(=O)NC(=O)C(C#N)=NOC`, for which the result was inactive.
Consider `Cc1cnc(C2=NC(C)(C(C)C)C(=O)N2)c(C(=O)O)c1` (stereo not given), for which the outcome was inactive.
Regarding `N#CN=C1SCCN1Cc1ccc(Cl)nc1`, the compound was classed as inactive.
To `COP(=O)(OC)O/C(C)=C/C(=O)N(C)C` belongs “inactive”.
Take `CCOP(=S)(OCC)Oc1nc(Cl)n(C(C)C)n1`: the call was inactive.
The result for `COCC(C)N(C(=O)CCl)c1c(C)csc1C` (stereo not given) reads “inactive”.
To `CNC(=O)N(C)c1nnc(C(C)(C)C)s1` belongs “inactive”; to `CC(C)N1C(=O)c2ccccc2NS1(=O)=O`, “inactive”; to `COP(=S)(OC)SCn1nnc2ccccc2c1=O`, “inactive”.
To `COCc1cnc(C2=NC(C)(C(C)C)C(=O)N2)c(C(=O)O)c1` (stereo not given) belongs “inactive”; to `C=C(C)CN(CC)c1c([N+](=O)[O-])cc(C(F)(F)F)cc1[N+](=O)[O-]`, “inactive”.
For the compound `N#Cc1c(Cl)cccc1Cl`, the outcome was inactive.
In the case of `CCNP(=S)(OC)O/C(C)=C/C(=O)OC(C)C` (stereo not given), the call was inactive.
The result for `CC1(C)CCC(=Cc2ccc(Cl)cc2)C1(O)Cn1cncn1` (stereo not given) reads “inactive”; that for `CO/N=C(/C1=NOCCO1)c1ccccc1Oc1ncnc(Oc2ccccc2Cl)c1F`, “inactive”.
As to `CC(C)(C)C(=O)C(Oc1ccc(Cl)cc1)n1cncn1` (stereo not given), the call was inactive.
For the compound `CC(C)Oc1cccc(NC(=O)c2ccccc2C(F)(F)F)c1`, the result was inactive.
To `CCOP(=O)(OCC)Oc1nc(Cl)c(Cl)cc1Cl` belongs “inactive”; to `CN=C=S`, “inactive”; to `C=CCOC(=O)C(C)(C)OC(=O)c1cc(-n2c(=O)cc(C(F)(F)F)n(C)c2=O)ccc1Cl`, “inactive”.
Take `O=c1n(Cl)c(=O)n(Cl)c(=O)n1Cl`: the compound was called inactive.
For the compound `COC(=O)c1c(C(F)F)nc(C(F)(F)F)c(C2=NCCS2)c1CC(C)C`, the result was inactive.

These data come from PubChem BioAssay (EPA / NIEHS).
